Results from the supplement of paper PMC10681739.
Over roughly 4,000 sequences, “arbitrary fluorescence units” has its median near 830; the highest 2% begin near 6,500. Only a selection was taken, and the highest values are over-represented in it overall.

What follows are sequences tested against RUNX1 (UniProt Q01196) (assay: RUNX1 binding intensity (PBM fluorescence), RUNX1 alone (arbitrary fluorescence units); higher = stronger binding). Details: RUNX1 concentration 2 nM; ETS1 concentration 0 nM.
Protocol: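 gcPBM on 36-bp genomic-derived probes (partner site mutated) containing one RUNX1 site and no ETS1 site. Recombinant human RUNX1 (2 nM) was incubated alone or with ETS1 (25 nM) and detected by anti-RUNX1 antibody fluorescence. Values are medians over 4 replicate spots (not normalised). The probes sit in constant array flanks that are not printed.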

Sequence of RUNX1 (Q01196 whole entry): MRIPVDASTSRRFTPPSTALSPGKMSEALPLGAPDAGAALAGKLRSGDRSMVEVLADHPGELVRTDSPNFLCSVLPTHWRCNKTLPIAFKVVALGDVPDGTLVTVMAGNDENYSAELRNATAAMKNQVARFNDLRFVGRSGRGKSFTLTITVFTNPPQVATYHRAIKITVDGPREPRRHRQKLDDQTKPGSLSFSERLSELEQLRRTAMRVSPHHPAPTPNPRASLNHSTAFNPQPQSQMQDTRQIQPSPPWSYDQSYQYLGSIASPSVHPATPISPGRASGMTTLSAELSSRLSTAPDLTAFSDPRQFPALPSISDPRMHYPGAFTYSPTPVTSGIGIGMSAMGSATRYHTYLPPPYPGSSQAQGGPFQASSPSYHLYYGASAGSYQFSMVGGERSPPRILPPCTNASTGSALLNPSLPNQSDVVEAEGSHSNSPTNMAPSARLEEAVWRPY

Sequence | RUNX1 binding intensity
GGGATCCTTCAGCTCCGGGTTAACCCCGACCGCGCC | 697
TGGGGTGTCCGAGCCGCCCCCGAACCGCGCACCCGA | 796
TCAAAGCTGCGGGGTTTCATTGCCTGTTCCTGAACA | 693
GTGGCGCGGTGGGGCGCGGACCCGAAACTGCCAAGT | 706
CCTAAGTAACCACATTCTCGCTTGCTCCTTCCACAC | 3680
GCTCTGGCCGAAGATGTCCCTGCGGTGCAGCTGCCG | 796
TGGCCCCGGGGCCCCACAACGGCTTCATGTGTCCCG | 693
ACTGTGCGTTGAGGTCGTCCGCCATCTGCTGCAGCT | 745
ATCTTGTTCAGGCTCAAAGGGAAACCGCTGCTTTTC | 914
CTGGAACCGCAGGATCCTTGCTGCGTCCTCTCGGTC | 2340
TACGACTTCAAGGCGGTCAACATCCAGGGCAAACTG | 730
TTCTGTGGGGACAATTAGGGTTTCTGGGTTTTCTGA | 865
GGGGCAGTGGTCACAGGAGGATCTTGCTGGAGTCAT | 697
GACCTTCACCCACAAGAACCACCTCCTCTCAGTAAA | 1950
CTTGTTCTATCTCCTGTTTGTGGTGAGTGACTGTCT | 1370
TTAACTCCACAGAAGAATAAACCACCACCGCTCACC | 1060
CATGACCTCCTCGCACAAGAATGCGGGGGTGGGGGT | 1050
GCCGCGGTGCCTGCCGGGACAGCGAGTTCAGCCGGG | 738
CAACGCTTGCCGACCGCCAGCAGGAGGTGGTGGGCG | 755
CTCATAACCGCTAACTCAACCTCTAACATTTGCTGT | 3220
CGTTTACTGTCTGGGACTGCGCCCACGCGGTCACGT | 871
TACCTAGACCCTTGCCGCCCTTACCGCGGCCAGACA | 901
ACGCCCGCTGACCACACTGGCGACGTCCCTCTCTGT | 1400
GCTGCGGCGGCGGCGAAGAGACAACCTCCGCTGGAA | 793
TCGCTTACGGTGTCGGTTACAGACTGTGGTTGCCAT | 812

Sequence | RUNX1 binding intensity
CCTAGAACCGTAAGAGAAAGGGGCTGCGGTGCAGCA | 745
ACCTCCACCACAAAGAACAAAAAACGAAGGATAAAA | 1520
CTCAGCCCACCGCTGCGCGGCCGAAAGTCGGAGGTT | 760
CAGGCTGCTTCAGGCGCGCGGCAGAGCGGTCAGAGC | 716
TCTGGGAGATGGAGTTCACAGCGCTGCGGGGCCGGA | 674
ACGCCGCGCATACGCGCTTTACGGCGGCCGCAAAAT | 801
CTCTCCAGACCGCGCATTTTGGGTCTCGGAGGAGGT | 735
CTTGTAGTCAGGTGGTTGGGCAGGGTGTTTCTCATG | 807
ATGCCAAGGGACCTCCCTCCACAACCGCCCCCAGCT | 930
GACCACCTCCTTTCTGTGTTTTGTGGTTTCACAACT | 2680
CTGACAGCCTCCGCACAAAGCGCGGTCTATTTCTCC | 918
CTTGTGGCTCCTTTCCACCCGCCCCGTAAGCCGGCC | 930
CAGGCTGCTGTGGCTACTGCAGCACTGCCTCCCGCT | 741
TAGGGGGGCGCGGTGAGCCCCGGCGGGAATCGAAGC | 716
TGGGACCGCTAATCGGAGAGGGTGCGCAAACGCTGG | 658
GTATGGGAGGTGATCTGGCTGCAAACCGCAAGAGAG | 8250
TCGGGAGGTGGCATGCTGACTCACCTGTGGCTTGTT | 797
CACTTGGTCTTGCTGCCCTTGTGGCCCTAACACCCT | 841
GAGTGGGCGGTAACTCGCAGGCCGAACGTGACGCAA | 740
CTCCTGCGGCGACACGCCTAGCAGACGGCGCAAGGC | 773
CATTGTGGGCGCTGTAGTCCAGCTGGAACCTGTTTG | 760
ACCCACTTGCTGTTAGAGCATCTTTGCAACCACAGG | 729
CAGCATGTGGGTGCACACACCGATTCCTTAGAGGTT | 811
CCAGCCGTAAGCCCCGCCCCCTAGAGGCACCGCGGA | 882
GACGTAAGCCGAGAGGCTCCCGTAAGCGGTCTTGAG | 733
